PubChem BioAssay (Tox21)
Records with an inconclusive call do not appear. The source made the active and inactive calls. The call rests on the fitted dose curve.

Target: Acetylcholinesterase (Homo sapiens) (UniProt P22303)
Experiment: Acetylcholinesterase (AChE) small molecule antagonists: enzyme-based qHTS assay (AID 1347397); further: nearly all actives have a fitted effect of over 55% in size
Conditions: Potency: AChE enzyme activity inhibition; outcome: AChE enzyme activity inhibition; series mostly up to 115 µM; activity change, negative = inhibition: at the top concentration
Procedure, shortened: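 First, recombinant human AChE (50 mU/mL as dispensed) received test compound or DMSO. Second, plates stood 30 min at room temperature. Third, DTNB and acetylthiocholine were added, followed by 10 min at room temperature and colorimetric detection.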
On the % scale 0 is the no-effect control and ±100 the full control effect; potency means the concentration at half of the fitted maximal effect.

Acetylcholinesterase (Homo sapiens), sequence (P22303 whole entry, looked up): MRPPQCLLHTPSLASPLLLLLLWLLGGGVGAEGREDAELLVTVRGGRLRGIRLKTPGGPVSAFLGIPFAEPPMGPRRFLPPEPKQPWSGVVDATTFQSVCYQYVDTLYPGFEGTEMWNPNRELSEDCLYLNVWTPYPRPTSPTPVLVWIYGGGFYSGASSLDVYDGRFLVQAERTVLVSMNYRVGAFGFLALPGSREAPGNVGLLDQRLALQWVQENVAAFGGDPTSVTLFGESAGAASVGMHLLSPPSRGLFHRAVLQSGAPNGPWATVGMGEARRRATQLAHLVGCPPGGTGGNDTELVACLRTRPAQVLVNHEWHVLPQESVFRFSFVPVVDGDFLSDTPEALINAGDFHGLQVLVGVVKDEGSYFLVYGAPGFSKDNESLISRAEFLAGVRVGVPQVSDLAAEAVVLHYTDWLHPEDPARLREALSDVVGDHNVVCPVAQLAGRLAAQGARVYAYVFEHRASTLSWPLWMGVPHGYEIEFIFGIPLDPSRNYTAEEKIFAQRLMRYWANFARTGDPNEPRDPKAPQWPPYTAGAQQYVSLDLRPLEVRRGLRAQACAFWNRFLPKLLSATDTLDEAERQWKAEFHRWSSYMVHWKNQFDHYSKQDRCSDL

| SMILES | activity change, negative = inhibition | Potency |
| --- | --- | --- |
| C=C(Cl)Cl | -0.818% (inactive) | – |
| O=C(O)C(F)(F)C(F)(F)C(F)(F)C(F)(F)C(F)(F)F | 0.197% (inactive) | – |
| O=C(O)c1ccc(=O)[nH]c1 | 0.54% [at 53 µM] (inactive) | – |
| O=C(O)C(Cl)(Cl)Br | -0.0158% (inactive) | – |
| Cc1nc2ccccc2c(=O)n1-c1ccccc1Cl | 2.52% (inactive) | – |
| CC(Oc1cc(Cl)c(Cl)cc1Cl)C(=O)O (stereo not drawn) | -0.409% (inactive) | – |
| N#CC(C#N)=C(C#N)C#N | 5.42% (inactive) | – |
| COc1cc(CC(C)N)c(OC)cc1Br (stereo not drawn) | 1.12% (inactive) | – |
| O=C(CCl)CCl | – | inactive |
| CCCCC(CC)COC(=O)c1c(Br)c(Br)c(Br)c(Br)c1C(=O)OCC(CC)CCCC (stereo not drawn) | -9.86% [at 53 µM] (inactive) | – |
| O=P(OCC(Br)CBr)(OCC(Br)CBr)OCC(Br)CBr (stereo not drawn) | – | inactive |
| O=C(Cl)OCCOCCOC(=O)Cl | 2.49% (inactive) | – |
| N#CC(C#N)=Cc1ccc(O)c(O)c1 | 8.22% [at 53 µM] (inactive) | – |
| COc1ccc2c(c1OC)C(=O)O[C@H]2[C@@H]1c2cc3c(cc2CCN1C)OCO3 | 0.691% [at 53 µM] (inactive) | – |
| CC(C)(C)N(NC(=O)c1ccc(Cl)cc1)C(=O)c1ccccc1 | -1.25% (inactive) | – |
| NCCc1cc(O)c(O)cc1O | 1.11% [at 53 µM] (inactive) | – |
| C[Si](Cn1cncn1)(c1ccc(F)cc1)c1ccc(F)cc1 | – | inactive |

| SMILES | activity change, negative = inhibition | Potency |
| --- | --- | --- |
| COc1cc(C[C@@H](C)N)c(OC)cc1Br | 0.808% (inactive) | – |
| C[C@H]1[C@@H]2Cc3ccc(O)cc3[C@@]1(C)CCN2C | – | 33.9 µM (active) |
| CNC(=O)Oc1cccc(N=CN(C)C)c1 | – | 20 µM (active) |
| O=[N+]([O-])c1cc(Cl)c(Cl)cc1Cl | -1.09% (inactive) | – |
| CCOC(C(=O)OCCN(C)C)(c1ccccc1)c1ccccc1 | 0.27% [at 53 µM] (inactive) | – |
| CCCCCCCCCCCC[N+](C)(C)CCOc1ccccc1 | – | 63.3 µM (active) |
| COC(=O)Cc1ccccc1 | 1.13% (inactive) | – |
| O=C(N[C@H]1CN2CCC1CC2)c1ccc2c(c1)OCCO2 | -3.24% (inactive) | – |
| CCCCC#N | 4.31% (inactive) | – |
| ClCc1ccccc1Cl | 0.136% (inactive) | – |
| CC(C)(C#N)C(C)(C)C#N | 0.0105% (inactive) | – |
| COc1ccc(C(=O)c2c(C)n(CCN3CCOCC3)c3ccccc23)cc1 | 0.338% [at 53 µM] (inactive) | – |
| Nc1c(Br)cc(Br)c2c1C(=O)c1ccccc1C2=O | 0.0969% [at 23.6 µM] (inactive) | – |
| C=CCOC(=O)C(C)(C)OC(=O)c1cc(-n2c(=O)cc(C(F)(F)F)n(C)c2=O)ccc1Cl | 0.295% (inactive) | – |
| CC(CC(C(N)=O)(c1ccccc1)c1ccccc1)N(C)C (stereo not drawn) | 0.214% [at 53 µM] (inactive) | – |
| CC(C)(C)NCC(O)c1cc(Cl)c(N)c(C(F)(F)F)c1 (stereo not drawn) | -1.04% [at 53 µM] (inactive) | – |

Target: Acetylcholinesterase (Homo sapiens) (UniProt P22303)
Experiment: Acetylcholinesterase (AChE) small molecule antagonists: fluorescence cell-based qHTS assay (AID 1347398); further: nearly all actives have a fitted effect of over 50% in size
Conditions: SH-SY5Y cells; Potency: AChE activity; outcome: AChE activity; series mostly up to 115 µM; activity change, negative = inhibition: at the top concentration
Procedure, shortened: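 Homogeneous quantitative HTS format. SH-SY5Y cells seeded at 2,000 per well settle overnight at 37 C. Compound pretreatment runs 30 min (37 C, 5% CO2); substrate/probe mix then reacts 40 min at RT before reading 490/520 nm.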

| SMILES | activity change, negative = inhibition | Potency |
| --- | --- | --- |
| C=C(Cl)Cl | 1.17% (inactive) | – |
| CCOC(=O)c1cn2nc(OP(=S)(OCC)OCC)cc2nc1C | – | 39.9 µM (active) |
| O=C(O)C(F)(F)C(F)(F)C(F)(F)C(F)(F)C(F)(F)F | 3.71% (inactive) | – |
| O=C(O)c1ccc(=O)[nH]c1 | -1.52% [at 53.7 µM] (inactive) | – |
| O=C(O)C(Cl)(Cl)Br | 1.97% (inactive) | – |
| Cc1nc2ccccc2c(=O)n1-c1ccccc1Cl | -15.1% (inactive) | – |
| CC(Oc1cc(Cl)c(Cl)cc1Cl)C(=O)O (stereo not drawn) | 10.2% (inactive) | – |
| N#CC(C#N)=C(C#N)C#N | 7.01% (inactive) | – |
| COc1cc(CC(C)N)c(OC)cc1Br (stereo not drawn) | 11.7% (inactive) | – |
| O=C(CCl)CCl | – | inactive |
| CCCCC(CC)COC(=O)c1c(Br)c(Br)c(Br)c(Br)c1C(=O)OCC(CC)CCCC (stereo not drawn) | -11.4% [at 53.7 µM] (inactive) | – |
| O=P(OCC(Br)CBr)(OCC(Br)CBr)OCC(Br)CBr (stereo not drawn) | -13.1% (inactive) | – |
| O=C(Cl)OCCOCCOC(=O)Cl | 2.15% (inactive) | – |
| N#CC(C#N)=Cc1ccc(O)c(O)c1 | -1.64% [at 53.7 µM] (inactive) | – |
| COc1ccc2c(c1OC)C(=O)O[C@H]2[C@@H]1c2cc3c(cc2CCN1C)OCO3 | -4.52% [at 53.7 µM] (inactive) | – |
| CC(C)(C)N(NC(=O)c1ccc(Cl)cc1)C(=O)c1ccccc1 | -1.23% (inactive) | – |
| NCCc1cc(O)c(O)cc1O | -1.54% [at 53.7 µM] (inactive) | – |

| SMILES | activity change, negative = inhibition | Potency |
| --- | --- | --- |
| C[Si](Cn1cncn1)(c1ccc(F)cc1)c1ccc(F)cc1 | – | inactive |
| COc1cc(C[C@@H](C)N)c(OC)cc1Br | 12.8% (inactive) | – |
| C[C@H]1[C@@H]2Cc3ccc(O)cc3[C@@]1(C)CCN2C | – | 2.14 µM (active) |
| CNC(=O)Oc1cccc(N=CN(C)C)c1 | – | 3.56 µM (active) |
| O=[N+]([O-])c1cc(Cl)c(Cl)cc1Cl | -5.36% (inactive) | – |
| CCOC(C(=O)OCCN(C)C)(c1ccccc1)c1ccccc1 | -8.39% [at 53.7 µM] (inactive) | – |
| CCCCCCCCCCCC[N+](C)(C)CCOc1ccccc1 | – | 35.6 µM (active) |
| COC(=O)Cc1ccccc1 | 21.8% (inactive) | – |
| CCCCC#N | -0.649% (inactive) | – |
| ClCc1ccccc1Cl | 3.95% (inactive) | – |
| CC(C)(C#N)C(C)(C)C#N | 3.11% (inactive) | – |
| COc1ccc(C(=O)c2c(C)n(CCN3CCOCC3)c3ccccc23)cc1 | -5.03% [at 53.7 µM] (inactive) | – |
| Nc1c(Br)cc(Br)c2c1C(=O)c1ccccc1C2=O | 2.58% [at 23.8 µM] (inactive) | – |
| C=CCOC(=O)C(C)(C)OC(=O)c1cc(-n2c(=O)cc(C(F)(F)F)n(C)c2=O)ccc1Cl | -1.6% (inactive) | – |
| CC(CC(C(N)=O)(c1ccccc1)c1ccccc1)N(C)C (stereo not drawn) | -9.42% [at 53.7 µM] (inactive) | – |
| CC(C)(C)NCC(O)c1cc(Cl)c(N)c(C(F)(F)F)c1 (stereo not drawn) | 5.45% [at 53.7 µM] (inactive) | – |

Target: Acetylcholinesterase (Homo sapiens) (UniProt P22303)
Experiment: Acetylcholinesterase (AChE) small molecule antagonists: enzyme-based qHTS assay with human liver microsomes (AID 1347399); further: nearly all actives have a fitted effect of over 60% in size
Conditions: Potency: qHTS inhibition; outcome: qHTS inhibition; series mostly up to 115 µM; activity change, negative = inhibition: at the top concentration
Procedure, shortened: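 Recombinant human AChE (50 mU/mL in the enzyme mix) and human liver microsomes (0.25 mg/mL final) were preincubated with compound and NADPH (0.25 mg/mL final) for 30 min at 37 C. Acetylthiocholine/DTNB was then added; thiocholine was read colorimetrically after 10 min at room temperature.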

| SMILES | activity change, negative = inhibition | Potency |
| --- | --- | --- |
| C=C(Cl)Cl | 0.0071% (inactive) | – |
| CCOC(=O)c1cn2nc(OP(=S)(OCC)OCC)cc2nc1C | – | 2 µM (active) |
| O=C(O)c1ccc(=O)[nH]c1 | 1.4% [at 53 µM] (inactive) | – |
| Cc1nc2ccccc2c(=O)n1-c1ccccc1Cl | -1.63% (inactive) | – |
| CC(Oc1cc(Cl)c(Cl)cc1Cl)C(=O)O (stereo not drawn) | 1.18% (inactive) | – |
| N#CC(C#N)=C(C#N)C#N | 7.39% (inactive) | – |
| COc1cc(CC(C)N)c(OC)cc1Br (stereo not drawn) | -2.36% (inactive) | – |
| O=C(CCl)CCl | – | inactive |
| CCCCC(CC)COC(=O)c1c(Br)c(Br)c(Br)c(Br)c1C(=O)OCC(CC)CCCC (stereo not drawn) | 0.0548% [at 53 µM] (inactive) | – |
| O=P(OCC(Br)CBr)(OCC(Br)CBr)OCC(Br)CBr (stereo not drawn) | – | inactive |
| O=C(Cl)OCCOCCOC(=O)Cl | -0.32% (inactive) | – |
| N#CC(C#N)=Cc1ccc(O)c(O)c1 | 1.5% [at 53 µM] (inactive) | – |
| COc1ccc2c(c1OC)C(=O)O[C@H]2[C@@H]1c2cc3c(cc2CCN1C)OCO3 | -3.36% [at 53 µM] (inactive) | – |
| CC(C)(C)N(NC(=O)c1ccc(Cl)cc1)C(=O)c1ccccc1 | -0.286% (inactive) | – |
| NCCc1cc(O)c(O)cc1O | -8.14% [at 53 µM] (inactive) | – |
| C[Si](Cn1cncn1)(c1ccc(F)cc1)c1ccc(F)cc1 | – | inactive |
| C[C@H]1[C@@H]2Cc3ccc(O)cc3[C@@]1(C)CCN2C | – | 191 µM (active) |
| CNC(=O)Oc1cccc(N=CN(C)C)c1 | – | 63.3 µM (active) |
| O=[N+]([O-])c1cc(Cl)c(Cl)cc1Cl | 0.547% (inactive) | – |
| CCCCCCCCCCCC[N+](C)(C)CCOc1ccccc1 | – | inactive |
| COC(=O)Cc1ccccc1 | 0.362% (inactive) | – |
| O=C(N[C@H]1CN2CCC1CC2)c1ccc2c(c1)OCCO2 | 0.291% (inactive) | – |
| CCCCC#N | 4.6% (inactive) | – |
| ClCc1ccccc1Cl | 0.316% (inactive) | – |
| COc1ccc(C(=O)c2c(C)n(CCN3CCOCC3)c3ccccc23)cc1 | 0.726% [at 53 µM] (inactive) | – |
| CC(CC(C(N)=O)(c1ccccc1)c1ccccc1)N(C)C (stereo not drawn) | -1.33% [at 53 µM] (inactive) | – |
| CC(C)(C)NCC(O)c1cc(Cl)c(N)c(C(F)(F)F)c1 (stereo not drawn) | -0.36% [at 53 µM] (inactive) | – |
